# From PubChem BioAssay
# Compounds with a hit are over-represented: about 5% of the library has one in this group of screens.
# SENP8 block-1 = human SENP8 protease inhibitors, primary screen, biochemical, fluorescence, Nedd8 protein substrate, uHTS; Sentrin-specific protease 8 (Homo sapiens), Q96LD8; recombinant SENP8; inhibition, % at 20 µM; hit rate 0.64% among 360,000; AID 602440, 2012; in the data active means inhibition mostly above about 40%, no sharp cut-off; inactive means mostly below about 27%
# Target sequence (Q96LD8 whole entry, looked up): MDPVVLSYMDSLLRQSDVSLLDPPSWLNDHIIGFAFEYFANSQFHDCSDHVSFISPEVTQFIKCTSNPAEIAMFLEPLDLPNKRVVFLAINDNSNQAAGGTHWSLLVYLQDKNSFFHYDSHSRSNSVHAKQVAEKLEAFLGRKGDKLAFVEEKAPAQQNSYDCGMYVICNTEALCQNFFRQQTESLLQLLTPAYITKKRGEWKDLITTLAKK
# AHR activator = AHR activators, primary screen, cell-based, luminescence, luciferase reporter, human | Aryl hydrocarbon receptor (Homo sapiens), P35869 | AHR-responsive luciferase reporter cells | activation, % at 5 µM | hit rate 2.5% among 320,000 | AID 2796, 2010; in the data active means activation above about 47%;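 further: 0% = vehicle wells and 100% = reference agonist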
# SENP7 inh = SENP7 protease inhibitors, primary screen, biochemical, luminescence, uHTS; hit rate 1.5% among 330,000; AID 434973, 2010; recombinant SENP7, Z-RLRGG-aminoluciferin luminescence, 40 min; inhibition, % at 5 µM;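 active means inhibition above about 50% at the single test dose, limit read from the data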;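 further: plate controls were DMSO with enzyme for no effect and no enzyme buffer wells for full effect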
# Target sequence (Q9BQF6 706-1050 limits assumed): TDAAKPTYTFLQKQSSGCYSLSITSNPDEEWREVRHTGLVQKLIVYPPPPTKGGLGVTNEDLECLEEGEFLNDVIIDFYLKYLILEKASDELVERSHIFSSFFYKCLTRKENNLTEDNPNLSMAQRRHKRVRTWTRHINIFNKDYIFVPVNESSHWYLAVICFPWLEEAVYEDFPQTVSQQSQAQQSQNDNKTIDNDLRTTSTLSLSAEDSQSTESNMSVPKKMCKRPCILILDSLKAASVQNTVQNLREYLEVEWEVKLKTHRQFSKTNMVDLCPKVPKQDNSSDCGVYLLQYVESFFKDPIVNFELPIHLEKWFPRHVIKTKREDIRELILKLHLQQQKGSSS
# SENP6 block = SENP6 protease inhibitors, primary screen, biochemical, luminescence, uHTS. Sentrin-specific protease 6 (Homo sapiens), Q9GZR1. Recombinant SENP6 catalytic domain, aminoluciferin luminescence. inhibition, % at 10 µM. hit rate 1.8% among 330,000. AID 2599, 2010;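 active means inhibition above about 50% at the single tested dose, limit read from the data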;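 further: plate controls were DMSO wells with enzyme for no effect and DMSO wells lacking enzyme for full effect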
# SENP8 block-2 = SENP8 protease inhibitors, primary screen, biochemical, luminescence; purified SENP8, Z-RLRGG-aminoluciferin cleavage; inhibition, % at 10 µM; hit rate 1.2% among 330,000; AID 2540, 2010; in the data active means inhibition above about 50%
# EBI2 block = EBI2 receptor antagonists, beta-arrestin recruitment, primary screen, cell-based, luminescence, 7a,25-OHC stimulation, uHTS. AID 651636, 2012. hit rate 0.81% among 360,000. 7a,25-OHC stimulated. G-protein coupled receptor 183 (Homo sapiens), P32249. inhibition, % at 5 µM; in the data active means inhibition above about 38%;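 further: enzyme fragment complementation signal reports receptor beta-arrestin coupling in cells; 0% = agonist plus DMSO wells and 100% = wells without agonist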
# * marks the source's active call; other numbers are inactive results; i = inactive; / = no result shown.
SMILES,SENP8 block-1,AHR activator,SENP7 inh,SENP6 block,SENP8 block-2,EBI2 block
Cc1ccc(NC(=O)c2ccc3snnc3c2)cc1,9.0,62.9*,-15.2,-14.0,-16.6,-1.3
CCOc1ccc(S(=O)(=O)n2cc(F)c(=O)[nH]c2=O)cc1,7.5,-0.7,-9.1,-2.9,-9.6,2.3
COC(=O)Nc1nnc(/C=C/c2ccc(OC)cc2)s1,-399.8,55.0*,-1.1,59.2*,37.4,26.5
CCCCCOC(=O)c1c(N)n(CCOC)c2nc3ccccc3nc12,-262.2,24.5,63.9*,8.5,62.7*,11.3
CC1(C)Nc2ccccc2C(=O)N1c1ccc(Br)cc1,-425.0,59.0*,14.5,42.4,24.5,-8.6
COc1ccccc1Nc1ncc(C(=O)N2CCC(C(N)=O)CC2)c2ccccc12,-144.4,5.5,4.8,44.3,4.0,-6.9
O=C(NC(=S)Nc1nc(-c2ccccc2)cs1)c1cccs1,14.3,67.9*,-1.0,-20.9,-18.1,11.0
CC(C)(C)C1CCC(=O)N(CCC#N)CC1 (stereo unspecified),20.1,0.1,-4.8,1.0,-3.1,-0.8
Cc1ccc2[nH]c(CNC(=O)C3CCCCC3)cc2c1,-46.1,/,9.0,7.3,1.2,20.8
COc1ccc(NC(=O)N[C@H]2CC[C@@H](CC(=O)NC3CCC3)O[C@@H]2CO)cc1,22.9,/,/,/,/,-1.4
Cc1[nH]c(C)c(S(=O)(=O)NCc2ccc(Cl)cc2)c1C(=O)N1CCCC1,9.3,1.5,2.4,20.7,3.8,-6.1
O=C(CSc1ccc2nnc(-c3ccccc3)n2n1)NCc1ccc2c(c1)OCO2,-17.6,56.1*,-11.1,2.4,-13.2,-2.6
CCC1c2ccc(C)n2CCN1C(=O)Nc1ccccc1OC (stereo unspecified),-118.5,48.0*,-4.5,10.8,-3.8,6.7
Cn1c(=O)c(C(=O)NNC(=O)c2ccccc2F)c(O)c2ccccc21,8.4,66.4*,-8.1,-11.9,-12.2,-4.5
CNC(=O)CSc1nnc(C2CC2)n1-c1ccccc1,6.9,0.1,10.5,8.1,3.7,-5.9
Cc1ccc(SCC(=O)OCC(=O)N(CC(C)C)c2c(N)n(Cc3ccccc3)c(=O)[nH]c2=O)cc1C,2.0,1.7,-8.5,-13.5,-3.7,3.8
O=C1NC(=Nc2cccnc2)S/C1=C/c1ccc(F)cc1,11.7,2.6,1.9,-1.2,6.8,0.0
COc1nc(-c2ccccc2)cc(-c2ccc(OC)c(OC)c2)n1,-304.6,17.4,0.3,-1.4,-4.4,-1.9
O=C(Nc1cccc(NC(=O)c2ccco2)c1)c1ccc2c(c1)OCO2,15.8,15.7,13.1,23.5,14.0,0.5
O=Cc1cc(N=Nc2ccccc2Cl)ccc1O,38.6,2.5,-1.0,46.7,47.1,-1.5
COCCn1c(C)cc(C(=O)COC(=O)c2ccc3ncsc3c2)c1C,5.9,-5.8,3.6,-0.6,-1.1,8.4
O=C(Nc1ccc(F)cc1F)c1cc(-c2ccco2)nc2ccccc12,-308.9,45.4,6.0,12.4,5.4,-3.8
COC(=O)CSc1cc(C(=O)c2nccn2C)c2ccccc2n1,12.3,14.5,13.8,4.9,-0.2,3.1
CCCCNS(=O)(=O)c1cccc(NC(=O)[C@H]2C[C@H](O)[C@@H](CO)O2)c1,16.0,/,/,/,/,-11.9
COc1ccccc1C(=O)NC(CCSC)C(=O)OC(C)C(=O)NC1CC1 (stereo unspecified),10.7,-2.4,12.2,-0.2,-9.6,9.6
SMILES,SENP8 block-1,AHR activator,SENP7 inh,SENP6 block,SENP8 block-2,EBI2 block
COc1ccc([C@H]2C[C@H](O)[C@@H](n3cc(C4CC4)nn3)CN2C(=O)C2CCCCC2)cc1,4.9,/,/,/,/,1.4
Cc1c(C(=O)NCc2ccco2)oc2c(Cl)cccc12,6.3,39.7,5.9,4.2,-2.5,-3.1
Cc1c(C(=O)NNC(=O)c2ccccc2O)oc2ccc(Br)cc12,-30.4,50.5*,/,/,/,-4.8
COc1ccc(CCNC(=O)c2cnc3ccccc3n2)cc1,4.4,16.7,8.3,-11.5,1.4,-3.0
CC(C)c1ccc(NC(=O)Nc2cc3sccc3n2C)cc1,-66.6,47.7*,4.0,29.3,0.6,7.8
Oc1csc(Cc2nc(-c3ccc(-c4ccccc4)cc3)cs2)n1,-37.4,65.0*,-6.0,10.1,-5.4,3.4
O=C(/C=C/c1ccco1)NC(=S)Nc1ccccn1,10.8,66.0*,9.9,-6.4,-4.8,1.4
COc1cc(C(=O)Nc2ccc3c(c2)OCO3)c([N+](=O)[O-])cc1OC,11.2,59.0*,6.1,-12.9,-0.8,3.4
Cc1cnccc1CN(C)Cc1cn(C)nc1-c1cccc(Cl)c1,4.7,67.0*,8.1,-8.5,-1.9,7.4
O=C(/C=C/c1cccs1)N1CCCC1,5.3,-0.2,7.4,2.0,5.5,6.7
CCc1c(C(=O)Nc2nnc(C3CC3)s2)csc1C,12.7,67.3*,-5.0,-23.4,-1.1,-2.3
COc1ccc(CCN(C)CC(O)COc2ccc(C(C)=O)cc2OC)cc1OC (stereo unspecified),13.8,0.9,0.8,-4.3,-1.3,-3.3
Cc1ccc(Cn2c(C(C)Nc3nc(-c4ccc(F)cc4)cs3)nc3cc(Cl)c(Cl)cc32)cc1 (stereo unspecified),-3.8,58.8*,5.1,-3.7,-4.6,12.7
Clc1ccccc1CSc1cc2c(nn1)-c1ccccc1CC2,8.9,72.4*,2.5,0.3,-17.3,26.6
CCOC(=O)C1=CCN(S(=O)(=O)c2ccccc2F)C1c1ccccc1 (stereo unspecified),8.4,/,/,/,/,-40.3
CC(=O)c1c(C)[nH]c(C(=O)Nc2ccccc2Cl)c1C,-31.0,59.1*,0.5,-12.7,-11.5,2.4
CC[C@@H](NCCCn1ccc(NC(=O)OCc2ccccc2)nc1=O)c1ccccc1,14.2,/,/,/,/,-7.5
COc1ccc(S(N)(=O)=O)cc1C(=O)OCC1CCCCC1,3.4,0.8,-0.3,2.3,-0.1,-1.6
